# Laboratory results: PubChem BioAssay (EPA / NIEHS)
# Inconclusive results are not listed. Calls of active or inactive are those of the source. How the source made its calls, unless noted: active means hit-call score of the fitted dose curve at least 0.9, where 1 is the maximum; inconclusive means response in the unintended direction; inactive means score below 0.9.
# What was measured:
# IYD (gene 389434) = assay: CCTE_GLTED_hIYD: CCTE's human Iodotyrosine Deiodinase (xIYD) Inhibition Assay, Great Lakes Toxicology and Ecology Division (GLTED) Lab (AID 2284317);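 further: cell-free human IYD enzyme made in baculovirus insect cells; iodide freed from monoiodotyrosine measured by cerium arsenite color change at 420 nm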
# How it was run: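 hIYD: baculovirus-expressed human IYD deiodinated monoiodotyrosine for 3 h with test chemical; free iodide was measured by Sandell-Kolthoff absorbance at 420 nm and normalized to MNT and DMSO/NaOH controls.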
# [1] = CCTE_Deisenroth_5AR_NBTE_donor: CCTE's 5alpha-reductase NanoBRET Target Engagement Assay […], Deisenroth Lab (AID 2284319; active means hit-call score of the fitted dose curve at least 0.9, where 1 is the maximum; inactive means score below 0.9); details: actives raise or lower the signal
# How it was run: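 Donor NanoLuc luminescence at 460-20 nm is the read-out, serving artifact detection. Transiently expressed SRD5A2-NanoLuc in HEK293T; 5 h total chemical exposure, testosterone tracer added for the final 2 h; fitting bidirectional relative to DMSO baseline.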
# [2] = CCTE_Deisenroth_5AR_NBTE_acceptor: CCTE's 5alpha-reductase NanoBRET Target Engagement Assay - Autofluorescence Screen, Deisenroth Lab (AID 2284321; active means hit-call score of the fitted dose curve at least 0.9, where 1 is the maximum; inactive means score below 0.9;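 further: compound fluorescence in the acceptor channel under 460 nm excitation flags autofluorescence artifacts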); details: actives raise or lower the signal
# How it was run: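 Autofluorescence check: ToxCast chemicals, nominal 100 uM, excitation 460 nm, n=3 runs. Acceptor fluorescence endpoint, bidirectional fit relative to DMSO. Parent assay in HEK293T, 5 h post-dose.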
# SRD5A2 (gene 6716) = assay: CCTE_Deisenroth_5AR_NBTE_ratio: CCTE's 5alpha-reductase NanoBRET Target Engagement Assay - Ratio, Deisenroth Lab (AID 2284322; active means hit-call score of the fitted dose curve at least 0.9, where 1 is the maximum; inactive means score below 0.9); details: actives raise or lower the signal
# How it was run: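 HEK293T transiently expressing SRD5A2-NanoLuc; cells exposed to chemical (8-point, 10 nM - 29.9 uM) for 5 h total, testosterone tracer added for final 2 h. NanoBRET acceptor/donor ratio (650/460 nm), bidirectional fit vs DMSO.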
# [3] = VALA_MIGHUV2_CellCount: Viability Assessment in the VALA Sciences human Umbilical Vein Endothelial Cell Migration (MIGHUV) Assay, Area of Scratch Wound after Recovery (AID 2284314)
# Procedure: VALA_MIGHUV2_BCatenin is a cell-based, multiplexed assay that uses umbilical vein-derived endothelial cells (HUVEC). Measurements were taken 24 hours after chemical dosing in a 96-well plate.VALA_MIGHUV2_CellCount is the one of two assay components measured from the VALA_MIGHUV2 assay. It is designed to make measurements of viability, a form of viability reporter, as detected with fluorescence intensity signals by HCS Fluorescent Imaging technology. Data from the assay component VALA_MIGHUV2_CellCount was analyzed at the endpoint, VALA_MIGHUV2_CellCount, in the positive analysis fitting direction relative to DMSO as the negative control and baseline of activity. Using a type of viability reporter, loss-of-signal activity can be used to understand viability. To generalize the intended target to other relatable targets, this assay endpoint is annotated to the cell cycle intended target family, where the subfamily is cell count.
# Cells were seeded on 384-well microplates (day-0) at a density of 9000 cells per well for detection of wound area recovery or 4000 cells per well for detection of beta-catenin (CTNB) immunoreactivity and incubated in Endothelial Cell Growth Medium (CAI, San Diego; catalog 211-500). After 24 hours of culture, the HUVEC plates were scratched using a custom scratch head with the Bravo liquid handling system. This created a 'wound' area without cells in each well. Test chemical was added within 30 min, each tested in 3-replicates across a 6-point concentration response (0.1 % DMSO vehicle control). 'ScratchOnly' Plates were incubated for a 24 h 'wound recovery' period and then fixed with 4% paraformaldehyde. Hoechst dye was used to visualize cell nuclei in the wound area, and CTNB immunofluorescence for visualizing CTNB-positive nuclei (beta-Catenin (L54E2) Mouse mAb (IF Preferred) 2677; Cell Signaling Technology, Danvers, MA). Each HUVEC plate included neutral vehicle control (0.1 % DMSO) treated wells and Cytochalasin D (actin cytoskeletal disrupter) or BIO-acetoxime (synthetic GSK3 inhibitor) as positive reference controls for endothelial migration and nuclear translocation of CTNB, respectively.
# [4] = VALA_TUBHUV_Antagonist_TubuleLength: VALA Sciences human Umbilical Vein Endothelial Tubule Formation (TUBHUV) Antagonism Assay (AID 2284325)
# How it was run: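 HUVEC–HDF co-culture (1:3) pre-grown 3 days with 10 ng/ml VEGF, then 3 days with compound plus VEGF. Fixed, nuclear and CD31 stained; total tubule length by imaging versus 0.1% DMSO; suramin 100 uM positive control.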
# [5] = CCTE_Mundy_HCI_iCellGluta_NOG_NeuriteLength: CCTE's Neurite Outgrowth Assay in iCellGluta cells for Neurite Length, Mundy Lab (AID 2284318)
# How it was run: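 Automated high-content imaging of betaIII-tubulin (Alexa Fluor-488) and Hoechst-stained cells gave neurite length, normalized to the DMSO baseline.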
# [6] = VALA_TUBIPS_Antagonist_TubuleLength: VALA Sciences human iPS-derived Endothelial Tubule Formation (TUBIPS) Antagonist Assay (AID 2284313)
# How it was run: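 Cells grown 3 days with 10 ng/ml VEGF, then exposed to compounds in VEGF medium for another 3 days. After fixation, nuclear stain and CD31 immunofluorescence imaging gave mean total tubule length against 0.1% DMSO; suramin (100 uM) inhibition control.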
# [7] = VALA_MIGHUV2_Bcatenin: VALA Sciences human Umbilical Vein Endothelial Cell Migration (MIGHUV) Assay, Nuclear Translocation of beta-Catenin after Recovery (AID 2284315)
# How it was run: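 HUVEC (4000 cells/well) scratch-wounded, dosed within 30 min over 6 concentrations in triplicate, recovered 24 h. After fixation, Hoechst and anti-beta-catenin immunofluorescence imaged for nuclear CTNB. Gain of signal versus 0.1% DMSO.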
# [8] = VALA_MIGHUV2_WoundArea: VALA Sciences human Umbilical Vein Endothelial Cell Migration (MIGHUV) Assay, Area of Scratch Wound after Recovery (AID 2284316)
# How it was run: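 HUVEC seeded at 9000 cells/well, scratched after 24 h; test chemical added within 30 min, 6-point concentration response in triplicate (0.1% DMSO vehicle). After 24 h wound recovery, cells fixed and Hoechst-stained nuclei in wound area imaged; Cytochalasin D reference control.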
smiles,measurement,setting,value
CCN(CC)CCOc1ccc(C(=C(Cl)c2ccccc2)c2ccccc2)cc1,AC50,IYD (gene 389434),16 µM (active)
same,outcome,[1],inactive
same,outcome,[2],inactive
same,outcome,SRD5A2 (gene 6716),inactive
CCCCC(CC)COP(=O)(OCC(CC)CCCC)OCC(CC)CCCC (stereo unspecified),outcome,[3],inactive
same,AC50,[4],10 µM (active)
O=C(O)c1[nH]n(-c2ccc(S(=O)(=O)O)cc2)c(=O)c1N=Nc1ccc(S(=O)(=O)O)cc1,AC50,[1],35 µM (active)
same,outcome,[2],inactive
same,AC50,SRD5A2 (gene 6716),57.5 µM (active)
Cc1c(C)c2c(c(C)c1O)CCC(C)(COc1ccc(CC3SC(=O)NC3=O)cc1)O2 (stereo unspecified),AC50,IYD (gene 389434),94.7 µM (active)
same,outcome,[1],inactive
same,outcome,[2],inactive
same,AC50,SRD5A2 (gene 6716),29.7 µM (active)
OCC(O)CO,outcome,[5],inactive
S=c1[nH]c2ccccc2s1,outcome,IYD (gene 389434),inactive
Nc1nc(Cl)nc2c1ncn2[C@H]1C[C@H](O)[C@@H](CO)O1,AC50,[6],1.78 µM (active)
same,AC50,[3],2.48 µM (active)
same,outcome,[7],inactive
same,AC50,[8],28.9 µM (active)
same,AC50,[4],0.703 µM (active)
CCCCC(CC)COC(=O)CCCCCCCC(=O)OCC(CC)CCCC (stereo unspecified),outcome,[1],inactive
same,outcome,[2],inactive
same,outcome,SRD5A2 (gene 6716),inactive
CC(=O)CC(c1ccccc1)c1c(O)c2ccccc2oc1=O (stereo unspecified),outcome,[5],inactive
COC(=O)[C@H]1[C@H]2C[C@@H]3c4[nH]c5cc(OC)ccc5c4CCN3C[C@H]2C[C@@H](OC(=O)c2cc(OC)c(OC)c(OC)c2)[C@@H]1OC,outcome,[3],inactive
same,outcome,[8],inactive
same,AC50,[4],84.3 µM (active)
Cc1ccc(-c2cc(C(F)(F)F)nn2-c2ccc(S(N)(=O)=O)cc2)cc1,outcome,[3],inactive
same,outcome,[8],inactive
O=C1c2c(O)cccc2Cc2cccc(O)c21,outcome,[1],inactive
same,outcome,[2],inactive
same,AC50,SRD5A2 (gene 6716),75.5 µM (active)
CCCCCCCCCCCCCCOS(=O)(=O)O,AC50,IYD (gene 389434),29.6 µM (active)
same,outcome,[1],inactive
same,outcome,[2],inactive
same,AC50,SRD5A2 (gene 6716),26.1 µM (active)
